Measured values from PubChem BioAssay (NCI).
This is part of a sample that, as a whole, favours compounds with a hit. Of some 83,000 tested, about 20% had one in any assay.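 In brief: 96-well plates, 48 h treatment, single concentration, percent growth endpoint.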 A number with no mark means an inactive call. Active and inactive are the calls of the source. The calls were made as follows: active = growth percent below 10; inactive = the rest.

What was measured:
Test in all cases: NCI-60 one-dose screen, 48 h (100 = growth as untreated, 0 = no growth, -100 = all killed)
HOP-92 NSCLC = conditions: 10 µM unless noted
COLO 205 colon = conditions: 10 µM
MALME-3M melanoma = conditions: 10 µM unless noted
SNB-19 CNS = conditions: 10 µM unless noted
U251 CNS = conditions: 10 µM unless noted
SK-MEL-5 melanoma = conditions: 10 µM unless noted
SK-MEL-2 melanoma = conditions: 10 µM unless noted
TK-10 renal = conditions: 10 µM unless noted
ACHN renal = conditions: 10 µM unless noted
SR leukemia = conditions: 10 µM
RPMI-8226 leukemia = conditions: 10 µM unless noted
IGROV1 ovarian = conditions: 10 µM
T-47D breast = conditions: 10 µM unless noted
HCT-116 colon = conditions: 10 µM unless noted
NCI-H522 lung = conditions: 10 µM unless noted
SNB-75 CNS = conditions: 10 µM unless noted
EKVX NSCLC = conditions: 10 µM unless noted
MDA-MB-435 melanoma = conditions: 10 µM unless noted
CCRF-CEM leukemia = conditions: 10 µM unless noted

O=C(/C=C/c1ccccc1)N[C@@H](CO)Cc1cnc[nH]1
growth (HOP-92 NSCLC): 100%
growth (COLO 205 colon): 104%
growth (MALME-3M melanoma): 110%
growth (SNB-19 CNS): 103%
growth (U251 CNS): 101%
growth (SK-MEL-5 melanoma): 103%
growth (SK-MEL-2 melanoma): 102%
growth (TK-10 renal): 93.5%
growth (ACHN renal): 96.4%
growth (SR leukemia): 93.6%
growth (RPMI-8226 leukemia): 98%
growth (IGROV1 ovarian): 92.9%
growth (T-47D breast): 104%
growth (HCT-116 colon): 109%

CCC(CO)NC1CCCCC1 (stereo not drawn)
growth (NCI-H522 lung): 68.1%
growth (COLO 205 colon): 43.2%
growth (MALME-3M melanoma): 86.1%
growth (SNB-75 CNS): 81.6%
growth (SNB-19 CNS): 88.3%
growth (U251 CNS): 55.1%
growth (SK-MEL-5 melanoma): 93.4%
growth (SK-MEL-2 melanoma): 81.2%
growth (EKVX NSCLC): 90%
growth (TK-10 renal): 70.8%
growth (ACHN renal): 84.7%
growth (SR leukemia): 1.74% (active)
growth (RPMI-8226 leukemia): 97.6%
growth (IGROV1 ovarian): 53.9%
growth (MDA-MB-435 melanoma): 74.2%
growth (HCT-116 colon): 26.8%

CC(=O)Oc1ccc(Cl)cc1
growth (HOP-92 NSCLC): 91.1%
growth (MALME-3M melanoma): 96.7%
growth (SNB-75 CNS): 81.9%
growth (U251 CNS): 97.8%
growth (SK-MEL-5 melanoma): 104%
growth (SK-MEL-2 melanoma): 106%
growth (EKVX NSCLC): 101%
growth (TK-10 renal): 97%
growth (ACHN renal): 97.5%
growth (CCRF-CEM leukemia): 104%
growth (IGROV1 ovarian): 114%
growth (T-47D breast): 94.2%
growth (MDA-MB-435 melanoma): 101%
growth (HCT-116 colon): 95.3%

CCC(/C=C(C)/C=C/C(=O)c1c(O)c(-c2ccc(O)cc2)c[nH]c1=O)CO (stereo not drawn)
growth (HOP-92 NSCLC): 26.2%
growth (COLO 205 colon): 124%
growth (SNB-75 CNS): 91.3%
growth (SK-MEL-5 melanoma): 99.9%
growth (SK-MEL-2 melanoma): 88.7%
growth (EKVX NSCLC): 89.2%
growth (TK-10 renal): 130%
growth (ACHN renal): 104%
growth (CCRF-CEM leukemia): 7.28% (active)
growth (SR leukemia): 19.9%
growth (T-47D breast): 92.6%
growth (MDA-MB-435 melanoma): 80.9%
growth (HCT-116 colon): 80.1%

C=CC(O)CN1CC1CC (stereo not drawn)
growth (HOP-92 NSCLC): 93.6%
growth (MALME-3M melanoma): 110%
growth (SNB-75 CNS): 85.1%
growth (SNB-19 CNS): 97.8%
growth (U251 CNS): 93.8%
growth (SK-MEL-5 melanoma): 115%
growth (EKVX NSCLC): 102%
growth (ACHN renal): 102%
growth (CCRF-CEM leukemia): 116%
growth (SR leukemia): 89.9%
growth (IGROV1 ovarian): 108%
growth (T-47D breast): 101%
growth (MDA-MB-435 melanoma): 99.1%

NC(=O)SCC(=O)Nc1ccc([As](=O)(O)O)cc1
growth (NCI-H522 lung): -9.01% (active)
growth (COLO 205 colon): 75.6%
growth (MALME-3M melanoma): 122%
growth (SNB-75 CNS): 96.6%
growth (SNB-19 CNS): 92.8%
growth (U251 CNS): 44.4%
growth (SK-MEL-5 melanoma): 102%
growth (SK-MEL-2 melanoma): 73.3%
growth (EKVX NSCLC): 111%
growth (TK-10 renal): 105%
growth (ACHN renal): 100%
growth (CCRF-CEM leukemia): 59.3%
growth (SR leukemia): 100%
growth (RPMI-8226 leukemia): 84%
growth (IGROV1 ovarian): 65.5%
growth (T-47D breast): 112%
growth (HCT-116 colon): 85.6%

CC(C)Nc1ccc(Nc2ccccc2)cc1
growth (NCI-H522 lung): 40.8%
growth (COLO 205 colon): 43.6%
growth (MALME-3M melanoma): 43%
growth (SNB-75 CNS): 29.8%
growth (SNB-19 CNS): 33.7%
growth (U251 CNS): 12.5%
growth (SK-MEL-5 melanoma): 57.9%
growth (SK-MEL-2 melanoma): 80.5%
growth (EKVX NSCLC): 29.4%
growth (ACHN renal): 30.5%
growth (CCRF-CEM leukemia): 38.3%
growth (SR leukemia): 51.2%
growth (RPMI-8226 leukemia): 11.5%
growth (IGROV1 ovarian): 27%
growth (T-47D breast): 42.9%
growth (MDA-MB-435 melanoma): 23%
growth (HCT-116 colon): 9.97% (active)

Nc1ccc(N)c2c1Oc1ccccc1O2
growth (HOP-92 NSCLC): 74.8%
growth (MALME-3M melanoma): 111%
growth (SNB-19 CNS): 104%
growth (U251 CNS): 94.3%
growth (SK-MEL-5 melanoma): 72.6%
growth (SK-MEL-2 melanoma): 95.9%
growth (EKVX NSCLC): 92.1%
growth (TK-10 renal): 131%
growth (ACHN renal): 94.7%
growth (CCRF-CEM leukemia): 30.3%
growth (RPMI-8226 leukemia): 81%
growth (IGROV1 ovarian): 6.91% (active)
growth (T-47D breast): 98.1%
growth (MDA-MB-435 melanoma): 109%
growth (HCT-116 colon): 95.7%

CCC(C)/C=C(C)/C=C/C(=O)c1c(O)c(-c2ccc(O)cc2)c[nH]c1=O (stereo not drawn)
growth (NCI-H522 lung): 34.1%
growth (COLO 205 colon): 105%
growth (MALME-3M melanoma): 75%
growth (SNB-75 CNS): 51.5%
growth (SNB-19 CNS): 59%
growth (U251 CNS): 40.9%
growth (SK-MEL-5 melanoma): 63.4%
growth (SK-MEL-2 melanoma): 89.1%
growth (EKVX NSCLC): 58%
growth (TK-10 renal): 27.3%
growth (ACHN renal): 50.5%
growth (CCRF-CEM leukemia): 16.2%
growth (SR leukemia): 13%
growth (RPMI-8226 leukemia): 41.6%
growth (IGROV1 ovarian): 40.7%
growth (T-47D breast): 48.6%
growth (MDA-MB-435 melanoma): 24.2%

CO[C@@H](c1ccccc1Cl)[C@H](C)OC(N)=O
growth (NCI-H522 lung): 94.2%
growth (COLO 205 colon): 101%
growth (MALME-3M melanoma): 93.5%
growth (SNB-75 CNS): 70.8%
growth (SNB-19 CNS): 96.7%
growth (U251 CNS): 94.1%
growth (SK-MEL-5 melanoma): 98.7%
growth (SK-MEL-2 melanoma): 107%
growth (EKVX NSCLC): 100%
growth (TK-10 renal): 97.6%
growth (ACHN renal): 99.6%
growth (SR leukemia): 111%
growth (RPMI-8226 leukemia): 110%
growth (IGROV1 ovarian): 102%
growth (T-47D breast): 101%
growth (MDA-MB-435 melanoma): 97.8%
growth (HCT-116 colon): 97.2%
